For 25 molecules, outcome and AC50 results are on record in PubChem BioAssay (EPA / NIEHS).

Activity calls are given as the source filed them. The calls were made as follows: active = hit-call score of the fitted dose curve at least 0.9, where 1 is the maximum; inactive = score below 0.9.

Assay [1] in a line: ATG_NFI_CIS: Attagene CIS-FACTORIAL HepG2 Assay for human Nuclear Factor I (NFI) (AID 2282989). The note with it: HepG2 cis-regulatory reporter, NFI response element transcription; actives raise or lower the signal. The procedure, abridged: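 Multiplexed cis-reporter system in human HepG2 cells reports native TF activity as reporter mRNA induction 24 h post-dose. Fragments labelled with 6-FAM, HpaI-digested and resolved by capillary electrophoresis; activity fitted both directions versus DMSO.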

In assay [2] the target is Myc proto-oncogene protein (Homo sapiens) (UniProt P01106). The assay is described as follows: ATG_Myc_CIS: Attagene CIS-FACTORIAL HepG2 Assay for human Myelocytomatosis (Myc) Proto-Oncogene Transcription Factor (AID 2282990). To be noted: HepG2, Attagene cis-reporter transcription factor activity; actives raise or lower the signal. The procedure, abridged: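 Read-out: fluorescent reporter mRNA fragments resolved by capillary electrophoresis after RT-PCR. Human HepG2 liver cells carried transfected cis-element reporter units and were dosed for 24 h. Gain or loss of signal fitted relative to DMSO baseline.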
Chain of Myc proto-oncogene protein (Homo sapiens) (P01106 whole entry, looked up, the tested form may be a part): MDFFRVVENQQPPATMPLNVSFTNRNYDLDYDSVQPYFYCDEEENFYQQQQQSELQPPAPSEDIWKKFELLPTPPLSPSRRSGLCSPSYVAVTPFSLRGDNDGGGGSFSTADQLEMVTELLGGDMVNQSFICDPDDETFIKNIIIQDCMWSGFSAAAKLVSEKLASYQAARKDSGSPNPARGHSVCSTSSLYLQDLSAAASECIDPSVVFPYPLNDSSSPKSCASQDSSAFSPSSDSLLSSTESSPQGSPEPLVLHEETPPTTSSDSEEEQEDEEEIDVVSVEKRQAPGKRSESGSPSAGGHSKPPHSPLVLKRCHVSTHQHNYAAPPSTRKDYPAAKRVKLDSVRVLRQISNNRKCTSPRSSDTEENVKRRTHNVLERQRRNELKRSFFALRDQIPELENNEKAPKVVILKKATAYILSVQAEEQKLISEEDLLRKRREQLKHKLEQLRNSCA

A short description of assay [3]: ATG_NF_kB_CIS: Attagene CIS-FACTORIAL HepG2 Assay for human Nuclear Factor Kappa B (NF-kB) (AID 2282991). To be noted: HepG2 Attagene cis-factorial NF-kB reporter mRNA; actives raise or lower the signal. The procedure, abridged:
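HepG2, transient multi-reporter transfection, cis promoter elements (endogenous TFs). 24 h exposure. Total RNA → RT → PCR → 6-FAM label → HpaI → CE. Gain/loss vs DMSO.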

Assay [4] can be described thus: ATG_NRF2_ARE_CIS: Attagene CIS-FACTORIAL HepG2 Assay for human Nuclear Factor Erythroid 2 Related Factor 2 (NFR2) response to Antioxidant Response Elements (ARE) (AID 2282992).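 As to AC50: reporter mRNA level measured by RT-PCR and capillary electrophoresis fluorescence.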 To be noted: HepG2 Attagene ARE/NRF2 reporter, transcription factor activity; actives raise or lower the signal. The procedure, abridged: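 HepG2 cells transiently transfected with multiplexed cis-element reporter constructs, 24 h after chemical dosing; reporter mRNA quantified by RT-PCR, fluorescent primer extension, HpaI digestion and capillary electrophoresis. Bidirectional fit relative to DMSO.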

Assay [5] can be described thus: ATG_Oct_MLP_CIS: Attagene CIS-FACTORIAL HepG2 Assay for human Octamer-Binding Transcription Factor (Oct) (AID 2282993). To be noted: HepG2 Attagene cis-factorial Oct reporter, mRNA; actives raise or lower the signal. The procedure, abridged: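 After 24 h compound exposure, transfected HepG2 cells were lysed for total RNA; reporter-specific cDNA was PCR-amplified, fluorescently labelled and sized by capillary electrophoresis. Bidirectional curve fitting used DMSO as baseline.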

Assay [6] addresses Cellular tumor antigen p53 (Homo sapiens) (UniProt P04637). Kind of assay: ATG_p53_CIS: Attagene CIS-FACTORIAL HepG2 Assay for human p53 Transcription Factor (AID 2282994). To be noted: HepG2 p53 cis-element reporter, Attagene mRNA; actives raise or lower the signal. The procedure, abridged:
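HepG2 cells transiently transfected with cis-regulated multiple reporter transcription units, dosed 24 h. Reporter mRNA measured by RT-PCR, 6-FAM primer extension, HpaI digestion and capillary electrophoresis; bidirectional fit relative to DMSO.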

Assay [7] can be described thus: BSK_3C_TissueFactor: BioMAP Diversity Plus: 3C Assay for Tissue Factor Biomarker Activity (AID 2282997). To be noted: BioMAP 3C HUVEC, tissue factor biomarker readout; actives raise or lower the signal. The procedure, abridged:
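Primary human umbilical vein endothelial cells in the 3C system were exposed to test chemical for 24 h, then Tissue Factor measured by ELISA. Activity was fitted bidirectionally against DMSO as negative control and baseline.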

A short description of assay [8]: BSK_3C_uPAR: BioMAP Diversity Plus: 3C Assay for Urokinase-type plasminogen activator receptor (uPAR) Biomarker Activity (AID 2282998). The note with it: BioMAP 3C HUVEC, uPAR biomarker ELISA; actives raise or lower the signal. The procedure, abridged:
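Values derive from bidirectional curve fitting relative to DMSO, which served as baseline of activity. uPAR was measured by ELISA in human umbilical vein endothelial primary cultures 24 h after compound addition.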

Assay [9] in a line: BSK_3C_VCAM1: BioMAP Diversity Plus: 3C Assay for Vascular cell adhesion molecule 1 (VCAM1) Biomarker Activity (AID 2282999). The note with it: BioMAP 3C HUVEC, VCAM1 ELISA, cytokine-stimulated; actives raise or lower the signal. The procedure, abridged:
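Human umbilical vein endothelial cells (3C system), biomarker read by ELISA 24 h after dosing; bidirectional fit against DMSO baseline. Cytotoxicity tracked by SRB total-protein staining in parallel cultures at biomarker time.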

Assay [10] can be described thus: BSK_4H_Eotaxin3: BioMAP Diversity Plus: 4H Assay for Eotaxin 3 Biomarker Activity (AID 2283000).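 As to outcome: CCL26 protein level quantified by ELISA in parallel with SRB cytotoxicity check.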 The note with it: primary human endothelial cells (HUVEC); actives raise or lower the signal. The procedure, abridged: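 HUVEC, 24 h post-dose, ELISA for Eotaxin-3/CCL26. Gain or loss of signal fitted bidirectionally vs DMSO baseline.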

Chain of Cellular tumor antigen p53 (Homo sapiens) (P04637 whole entry, looked up): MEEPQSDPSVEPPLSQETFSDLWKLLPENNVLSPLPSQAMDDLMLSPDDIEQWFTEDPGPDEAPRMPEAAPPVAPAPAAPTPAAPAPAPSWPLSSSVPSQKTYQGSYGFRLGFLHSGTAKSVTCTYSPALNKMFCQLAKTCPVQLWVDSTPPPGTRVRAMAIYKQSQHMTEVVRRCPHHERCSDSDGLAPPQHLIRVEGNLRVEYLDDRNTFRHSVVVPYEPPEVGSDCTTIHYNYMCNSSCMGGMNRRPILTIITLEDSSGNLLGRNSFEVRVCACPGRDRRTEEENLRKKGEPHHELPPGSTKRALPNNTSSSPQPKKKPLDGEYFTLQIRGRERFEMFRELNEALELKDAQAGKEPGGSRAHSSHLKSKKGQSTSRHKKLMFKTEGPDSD

In the case of `CCC(O)CO` (stereo unspecified), the call in assay [1], in assay [2], in assay [3], in [4], in assay [5] and in [6] was inactive.

As to `c1cc(C(c2ccc(OCC3CO3)cc2)c2ccc(OCC3CO3)cc2)ccc1OCC1CO1` (stereo unspecified), the AC50 was 10.1 µM (active) in assay [1], 100 µM (active) in [3], 24.8 µM (active) in assay [5] and 11.8 µM (active) in [6]. Also, the molecule was called inactive in assay [2] and in [4].

Turning to `CCCCCCCCCCCCCCCCCC(=O)OCC(CC)CCCC` (stereo unspecified), the molecule was classed as inactive in assay [1], in assay [2], in assay [3], in assay [4], in assay [5] and in assay [6]. Besides, the outcome in assay [7], in [8], in [9] and in assay [10] was inactive.

Take `CC(=O)O[C@]1(C(C)=O)CC[C@H]2[C@@H]3C[C@H](C)C4=CC(=O)CC[C@]4(C)[C@H]3CC[C@@]21C`: the molecule was classed as inactive in [1], in assay [2], in assay [5], in [7], in assay [8] and in [9]. In addition, in assay [10], the outcome was inactive. For the same molecule, the AC50 in assay [3] is 20 µM (active); in [4] it was 65.1 µM (active); in assay [6], 34.9 µM (active).

Take `CCCCCCCCCCCCCCCC(=O)OC[C@H](O)[C@H]1OC(=O)C(O)=C1O`: the call in assay [1], in assay [2], in [3], in [5] and in assay [6] was inactive. Also, in [4], the AC50 is 66.8 µM (active).

On to `C=COCCOCCOCCOC=C`, for which the result in assay [1], in assay [2], in assay [3], in assay [4], in [5] and in [6] was inactive.

On to `CCn1c2ccccc2c2cc(N)ccc21`, for which the result in [1], in assay [2], in [3], in assay [5], in [6] and in assay [7] was inactive. Further, the result in assay [9] and in [10] was inactive. Moreover, the values for the AC50 in assay [4] and in assay [8] were 26.4 µM (active) and 1.82 µM (active), respectively.

In the case of `CCCCN`, the call in assay [1], in assay [2], in [3], in assay [4], in assay [5] and in assay [6] was inactive.

Consider `OC1OC[C@@H](O)[C@H](O)[C@H]1O` (stereo partly specified), for which the outcome in assay [1], in [2], in [3], in [4], in assay [5] and in assay [6] was inactive. Moreover, the result in assay [7], in assay [8], in [9] and in assay [10] was inactive.

As to `Cc1ccc(Nc2ccc(O)c3c2C(=O)c2ccccc2C3=O)cc1`, the molecule was called inactive in assay [1], in [2], in assay [3], in [5], in [6] and in [8]. The result in assay [9] and in [10] was inactive. Besides, the AC50 in assay [4] is 5.13 µM (active); in assay [7], 1.13 µM (active).

Turning to `O=C(O)c1snc(Cl)c1Cl`, the outcome in [1], in assay [2] and in assay [6] was inactive. Besides, the AC50 in assay [3] is 100 µM (active); in [4], 27.4 µM (active); in assay [5], 155 µM (active).

As for `Clc1cccc(Cl)n1`, the result in assay [1], in assay [2], in assay [3], in assay [4], in assay [5] and in [6] was inactive.

Take `NNc1nc(-c2ccc(N)cc2)cs1`: the outcome in [1], in [2], in [3], in assay [4], in [5] and in [6] was inactive.

In the case of `NC(=O)NC1NC(=O)NC1=O` (stereo unspecified), the molecule was called inactive in [1], in [2], in [3], in assay [4], in [5] and in assay [6].

Take `CC(=O)Nc1ccccc1O`: the molecule was called inactive in assay [1], in assay [2], in assay [3], in [4], in [5] and in assay [6]. Besides, the outcome in [7], in assay [8], in assay [9] and in assay [10] was inactive.

Regarding `CC(CC(C)(C)C)CC(C)(C)CC(C)(C)C` (stereo unspecified), the result in [1], in assay [2], in assay [3], in assay [4], in [5] and in [6] was inactive.

For `CCc1c(C)cc(N)c(CC)c1N`, the call in assay [1], in assay [2], in [3], in assay [4], in [5] and in assay [6] was inactive. In addition, the outcome in [7], in assay [8], in assay [9] and in assay [10] was inactive.

Consider `CN(CCOc1ccc(CC2SC(=O)NC2=O)cc1)c1ccccn1` (stereo unspecified), for which the molecule was classed as inactive in assay [1], in [2], in [3], in assay [5], in assay [6] and in [7]. Also, the outcome in [9] was inactive. Further, the AC50 is 15.1 µM (active) in assay [4], 6.93 µM (active) in assay [8] and 3.97 µM (active) in assay [10].

For the molecule `Cc1ccc2n[nH]nc2c1`, the result in assay [1], in assay [2], in assay [3], in assay [4], in [5] and in assay [6] was inactive. The result in [7], in [8], in assay [9] and in assay [10] was inactive.

For the molecule `C=CC(C)(O)CCC=C(C)CCC=C(C)C` (stereo unspecified), the AC50 in assay [1] was 143 µM (active); in assay [2] it was 181 µM (active); in assay [3], 180 µM (active); in [4] it was 100 µM (active). In addition, the outcome in [6] was inactive.

As for `CC(C=O)Cc1ccc(C(C)C)cc1` (stereo unspecified), the result in assay [1], in assay [2], in [3], in assay [4] and in assay [6] was inactive.

On to `CN(C)C(=N)N=C(N)N`, for which the molecule was called inactive in assay [1], in assay [2], in assay [3] and in assay [5].

In the case of `CC1COc2ccccc2N1C(=O)C(Cl)Cl` (stereo unspecified), the molecule was classed as inactive in assay [1], in assay [2], in assay [3] and in assay [7]. In addition, the AC50 in assay [5] is 30.6 µM (active); in assay [8] it was 5.99 µM (active); in assay [9] it was 11.3 µM (active); in assay [10], 7.09 µM (active).

As to `CC1(C)C(=O)N(Br)C(=O)N1Cl`, the call in [1], in [2], in [3] and in assay [6] was inactive. The AC50 in [4] is 100 µM (active).

`Cc1ccc(O)c(C(C)(C)C)c1`: the outcome in [1] and in assay [6] was inactive. In addition, the half-maximal activity concentration (AC50) in [2] was 79.5 µM (active); in assay [3], 100 µM (active); in [4] it was 25.2 µM (active); in assay [7], 36.7 µM (active); in assay [8], 20 µM (active); in assay [9], 30 µM (active). In assay [10], the AC50 was 35 µM (active).
